Screening data deposited in PubChem BioAssay by National Center for Advancing Translational Sciences (NCATS).
In the library only some 9.4% were active in any assay of this set; here they are far more common.
ALDH1A1 block – inhibitors of human aldehyde dehydrogenase 1A1 | AID 1030 | hit rate 7.3% among 220,000 | Potency, µM (doses to about 75.3 µM), most hits filed as inhibitors | Purified ALDH1A1, NADH fluorescence, propionaldehyde substrate | P00352; active = well fitted inhibition curve with a large enough effect, not every such curve was filed as active; inconclusive = small, poorly fitted or top-dose-only effect, or another doubt; inactive = no such curve, though single readings can be large or run the other way
HPGD block – HPGD (human) dehydrogenase inhibition; P15428; purified HPGD, NADH fluorescence kinetic, PGE2 substrate; Potency, µM, actives largely listed as inhibitors; hit rate 4.3% among 150,000; active = well fitted inhibition curve with a large enough effect, not every such curve was filed as active; inconclusive = small, poorly fitted or top-dose-only effect, or another doubt; inactive = no such curve, though single readings can be large or run the other way
Target sequence (P15428 whole entry, looked up): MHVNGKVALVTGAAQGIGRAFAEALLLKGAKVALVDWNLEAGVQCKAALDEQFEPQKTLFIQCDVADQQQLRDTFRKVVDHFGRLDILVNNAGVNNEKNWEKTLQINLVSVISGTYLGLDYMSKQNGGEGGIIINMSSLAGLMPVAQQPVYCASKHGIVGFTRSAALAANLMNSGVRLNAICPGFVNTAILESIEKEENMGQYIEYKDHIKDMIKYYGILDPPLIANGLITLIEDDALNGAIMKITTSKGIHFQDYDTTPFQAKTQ
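NADH formation kinetics: reaction with 30 uM PGE2 and 1 mM NAD+ (final), 20 nM enzyme, Tris-HCl pH 8 with Tween 20, after 15 min compound preincubation at room temperature. Fluorescence change, last versus first of five reads.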
HTT cytoprotect – Huntington cell model cytoprotection by ATP luminescence | PC12 HTT-Q103 induced, cytoprotection, ATP luminescence, 40 h | Potency, µM (doses to about 56.4 µM), most hits filed as activators | hit rate 0.14% among 230,000; note: nearly all actives have a fitted effect of over 45% in size
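Compounds were screened for protection of PC12 cells against cell death after tebufenozide induction (100 nM final) of mutant Huntingtin exon 1 (Q103) fused to GFP.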
IMPase inh – cell-permeable inhibitors of inositol monophosphatase (IMPase). AID 901. 120,000 tested, under 10 active. CHO-M1 cells, IP1 accumulation, HTRF TR-FRET ratio. P97697. inhibition (IP1 accumulation), % at 46.1 µM; active = well fitted curve in the direction sought with a large enough effect in the signal ratio, not every such curve was filed as active; inconclusive = small, poorly fitted or top-dose-only effect, or a change in a side signal; inactive = no such curve, though single readings can be large or run the other way; the % refers to the signal ratio;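 note: cells stimulated with carbachol in lithium chloride buffer; higher means more IMPase inhibition seen as more IP1 and lower FRET ratio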
Target sequence (P97697 whole entry, looked up): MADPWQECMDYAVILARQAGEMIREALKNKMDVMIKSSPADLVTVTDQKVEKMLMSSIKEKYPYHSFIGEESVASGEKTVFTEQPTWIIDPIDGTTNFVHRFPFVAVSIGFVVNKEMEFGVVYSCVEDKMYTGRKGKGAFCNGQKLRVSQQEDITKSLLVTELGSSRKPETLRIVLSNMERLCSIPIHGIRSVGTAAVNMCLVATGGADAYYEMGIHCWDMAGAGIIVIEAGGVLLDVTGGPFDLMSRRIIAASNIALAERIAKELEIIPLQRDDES
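The IP-One HTRF competitive assay in carbachol-stimulated CHO-M1 cells quantifies cellular IP1. Compounds spanned up to 46 uM final, and activity is expressed as AC50 from concentration-response fits of the ratio and donor data.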
IMPase Li inh – IMPase inhibition in cells with lithium potentiation | CHO-M1 cells, IP1 TR-FRET (IP-One), carbachol + lithium | Potency, µM (series often up to 59.4 µM), hits mostly inhibitors | hit rate 0.35% among 210,000;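 note: IP1 builds up when IMPase is blocked and the TR-FRET signal falls; nearly all actives have a fitted effect of over 50% in size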
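CHO-M1, 2000 cells/well, 16–30 h culture; cpd + low Li+, 30 min 37C; lysis with d2-IP1/Eu-anti-IP1 Ab, 10 min RT; TR-FRET 665/620 ratio and 620 channel; AC50 via Hill.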
HTT aggregate – mutant huntingtin aggregation inhibition. Potency, µM (top dose mostly 46.1 µM), actives largely listed as inhibitors. hit rate 1.1% among 220,000. PC12 HttQ103-GFP aggregates, Acumen cytometry, 40 h; note: nearly all actives have a fitted effect of over 60% in size
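Aggregates are detected as GFP objects 1–25 µm with signal 6 STDEV over background in lysates of induced PC12 cells. These carry Huntingtin exon 1 with 103 glutamines fused to GFP under an ecdysone promoter; compounds titrated.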
Large screens that a line does not name were inactive. Unless noted, calls come from the whole dose curve; as a rule, active = well fitted curve in the direction sought with a large enough effect; inconclusive = small, poorly fitted or top-dose-only effect, or another doubt; inactive = no such curve, though single readings can be large; an effect the other way counts as inactive or inconclusive.

CC(/C=N\N1CCN(c2ccc(Cl)cc2)CC1)=C\c1ccccc1	HTT cytoprotect 3.2µM
COc1ccc2[nH]cc(CCNc3ccnc(-c4c(C)noc4C)n3)c2c1	none (no result: HPGD block, IMPase inh, HTT aggregate)
COc1ccc(Br)cc1C1CC(=O)N2CN(C)CSC2=C1C#N (stereo not drawn)	ALDH1A1 block 7.1µM, HPGD block 13µM
CC(=O)O[C@]12CC[N@+]3(C)CCCC[C@@H]3[C-]1Nc1ccccc12	none (no result: IMPase inh, HTT aggregate)
CCOc1ccc2nc(SCC(=O)c3cccs3)sc2c1	ALDH1A1 block 12.6µM, HPGD block 5.01µM
Cc1onc(-c2ccccc2)c1C(=O)NC(=S)NNC(=O)c1ccncc1	ALDH1A1 block 18µM, HTT aggregate inconclusive (no result: HTT cytoprotect, IMPase inh)
CCCCn1nnc(NC(=S)NC(=O)c2cccs2)n1	ALDH1A1 block 20µM (no result: HPGD block, IMPase Li inh)
O=[N+]([O-])c1ccc2nc(NCCCO)nc(-c3ccccc3)c2c1	HPGD block 14µM (no result: IMPase inh)
CN(C)Cc1ccccc1-c1cncnc1Nc1ccc(F)cc1	none (no result: IMPase inh, HTT aggregate)
CCCCOc1ncnc2c1[nH]c1ccccc12	ALDH1A1 block inconclusive, HPGD block inconclusive, HTT aggregate 4µM
O=C(N/N=C/c1ccccc1[N+](=O)[O-])C(=O)N1CCCC1	none (no result: HPGD block, IMPase inh)
CC(=O)N[C@H](C(=O)O)C(C)(C)SN=O	none (no result: HTT cytoprotect, IMPase inh, HTT aggregate)
O=C(COC(=O)c1c2c(nc3ccccc13)CCCC2)Nc1ccc2c(c1)OCO2	ALDH1A1 block 8.9µM
Cn1nnc(NC(=S)NC(=O)c2ccc(-c3ccc(Br)cc3)o2)n1	ALDH1A1 block 7.9µM (no result: HPGD block, HTT cytoprotect, IMPase inh)
COc1cccc([C@@H]2Oc3ccc(OC)cc3[C@H](O)[C@H]2O)c1	none (no result: IMPase inh, HTT aggregate)
COc1ccc(-c2cc(C(F)(F)F)nc(SCCC(=O)Nc3ccc(F)cc3F)n2)cc1	none (no result: ALDH1A1 block, HPGD block, HTT cytoprotect, IMPase Li inh, HTT aggregate)
CCOc1ccc2nc(SC3CC(=O)N(c4ccc(OC)cc4)C3=O)sc2c1 (stereo not drawn)	ALDH1A1 block 16µM, HTT aggregate inconclusive
CC[C@@H](C)[C@@H](CO[C@@H](Cc1ccccc1)C(=O)N[C@@H](CCS(C)(=O)=O)C(=O)OC(C)C)NC[C@@H](N)CS	ALDH1A1 block 16µM (no result: HPGD block, IMPase inh, HTT aggregate)
O=C(NCc1ccco1)C1(c2ccc(Br)cc2)CCCC1	ALDH1A1 block 0.18µM
COC(=O)CC1C(=O)NCCN1C(=O)c1sc2ccccc2c1Cl (stereo not drawn)	none (no result: ALDH1A1 block, HPGD block, IMPase inh, IMPase Li inh)
CCOC(=O)C12CC1/C(=N\O)c1ccccc1O2 (stereo not drawn)	none (no result: HPGD block, IMPase inh, HTT aggregate)
Cc1nc2ccccn2c1-c1csc(Nc2cccc(O)c2)n1	HTT cytoprotect inconclusive (no result: HPGD block, IMPase inh)
Cc1ccc(NC(=O)CCC(=O)c2cccs2)cc1	ALDH1A1 block inconclusive
CCN(CC)S(=O)(=O)c1ccc(N2CCOCC2)c(NC(=O)c2ccc3ccccc3c2)c1	ALDH1A1 block inconclusive, HPGD block inconclusive (no result: IMPase inh)
O=C(C#Cc1cccc([N+](=O)[O-])c1)c1ccccc1	ALDH1A1 block 3.5µM, HTT aggregate inconclusive
CCOC(=O)C1=C(c2ccccc2)NC(N)=NC1c1ccc(OCc2ccc(Cl)cc2)c(OC)c1 (stereo not drawn)	none (no result: ALDH1A1 block, HPGD block, IMPase inh, IMPase Li inh)
Cc1ccc(-c2nnn(CC(=O)N(CCN3CCOCC3)C(C(=O)NC(C)(C)C)c3ccc(C)o3)n2)cc1 (stereo not drawn)	none (no result: ALDH1A1 block, HPGD block, IMPase inh, IMPase Li inh)
Cn1c(=O)c2c(ncn2CC(=O)Nc2cccc(S(=O)(=O)Nc3ccccc3F)c2)n(C)c1=O	ALDH1A1 block 7.94µM (no result: HPGD block, IMPase inh)
NS(=O)(=O)c1cccc(NC(=O)CSc2ncnc3ccccc23)c1	none (no result: ALDH1A1 block, HPGD block, IMPase inh, IMPase Li inh)
Cc1c(NS(=O)(=O)c2ccc(N3CCCCC3)c([N+](=O)[O-])c2)c(=O)n(-c2ccccc2)n1C	HTT cytoprotect inconclusive (no result: IMPase inh)
N#Cc1ccc(CN2CC3(CCN(C(=O)c4ccncc4)CC3)C2)cc1	none (no result: IMPase inh, HTT aggregate)
COc1ccc(C(=O)/C=C2/c3ccccc3CC(C)(C)N2C)cc1OC	ALDH1A1 block 24µM, HTT aggregate inconclusive (no result: IMPase inh)
O=C(NCc1ccco1)c1ccccc1Br	HPGD block 2µM, HTT aggregate inconclusive
CCc1cccc(CC)c1NC(=S)NCCc1ccc(O)c(O)c1	ALDH1A1 block 22µM, HTT cytoprotect inconclusive (no result: HPGD block, IMPase inh)
O=C(N/N=C/c1cc(Br)ccc1O)c1ccncc1	none (no result: ALDH1A1 block, HPGD block, IMPase inh, IMPase Li inh)
Cc1ccc(S(=O)(=O)N2CCc3nc(-c4ccccc4)c4c(c3C2)CO[C@@H](C)C4)cc1	none (no result: IMPase inh, HTT aggregate)
Cc1ccccc1-n1c(SCC(=O)Nc2ccccc2)nc2nc3c(cc2c1=O)CCCC3	ALDH1A1 block 7.94µM
Cc1ccc(N/C(C(Cl)=C(Cl)Cl)=C(/Cl)[N+](=O)[O-])c(C)c1	ALDH1A1 block 3.5µM (no result: HTT cytoprotect, IMPase inh)
CC(=O)Nc1ccc(C)cc1	none (no result: IMPase inh, HTT aggregate)
CC(C)=CCC/C(C)=C/COc1c2occc2cc2ccc(=O)oc12	ALDH1A1 block 8.9µM, HPGD block inconclusive (no result: HTT aggregate)
C[C@@]12CCC(=O)C=C1CC[C@H]1[C@H]3CC[C@](O)(C(=O)CO)[C@]3(C)CC[C@@H]12	none (no result: ALDH1A1 block, HPGD block, IMPase inh, IMPase Li inh, HTT aggregate)
O=C(Nc1ccc2c(c1)OCCO2)C1CCN(S(=O)(=O)c2ccccc2)CC1	none (no result: HPGD block, IMPase inh)
O=C(Cc1ccccc1)Nc1cccc(N2C(=O)C=CC2=O)c1	ALDH1A1 block 0.71µM, HPGD block 3.5µM, HTT aggregate inconclusive (no result: IMPase inh)
COc1ccc(C(=O)NNC(=O)c2ccccc2[N+](=O)[O-])cc1	none (no result: IMPase inh)
O=C(NCc1ccccc1)c1ccc(C2SCC(=O)N2Cc2ccccc2)cc1 (stereo not drawn)	HPGD block 10µM
CCOC(=O)c1cc2c(C)[nH]c(C)c2cc(C(=O)OCC)c1=O	ALDH1A1 block 25µM (no result: HPGD block, IMPase inh)
N#C/C(=C\c1ccc(N2CCOCC2)o1)c1ccccc1	ALDH1A1 block 11.2µM, HPGD block inconclusive, HTT aggregate inconclusive
O=c1oc2ccccc2c2oc3cc(O)c(O)cc3c12	HPGD block inconclusive (no result: IMPase inh)
O=C1c2ccccc2C(=O)C12OC2c1ccc(Cl)cc1 (stereo not drawn)	ALDH1A1 block 0.79µM, HTT aggregate 32µM (no result: IMPase inh)
N#C/C(=C/c1ccc(N2CCOCC2)o1)c1nc2ccccc2[nH]1	IMPase inh inconclusive
Cc1ccc(-c2noc(CCC(=O)NCC3CCCO3)n2)cc1 (stereo not drawn)	HPGD block 18µM
Cc1ccc(NC2=C(Cl)C(=O)OC2NC(=O)c2ccccc2)cc1 (stereo not drawn)	none (no result: IMPase inh)
O=C(CSc1nc2ncc(Br)cc2[nH]1)Nc1ccc2c(c1)OCO2	ALDH1A1 block 25µM (no result: HPGD block, IMPase Li inh)
CCN(CC)S(=O)(=O)c1ccc(N2CCCCC2)c(C(=O)Nc2ccccc2N2CCOCC2)c1	none
O=C(Nc1ccc(N2CCCC2)cc1)c1cccc(-c2cc3ccccc3oc2=O)c1	ALDH1A1 block 2.2µM, HPGD block 8.9µM
O=C1COc2ccc(C(=O)CSc3nnc(-c4cccs4)n3Cc3ccccc3)cc2N1	ALDH1A1 block inconclusive
